Consider 36 compounds from PubChem BioAssay AID652062 (Broad Institute, 2013).

The whole screen tested about 1,400 compounds, of which about 1,100 (79%) were called active.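 The calls were made as follows: active = fitted half-maximal concentration of a falling signal no higher than twice the top valid dose in every test run; inconclusive = runs disagree, or flat partial inhibition, or poor fit; inactive = every run inactive: flat, wrong direction, or potency beyond limit.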 The set was probably picked from earlier hits. These entries were drawn from the full list. Entries with a potency or affinity are not part of this list.

The assay is described as follows: HIV-1 AD8 envelope cell-cell fusion blockers – cherry-pick, dose response (AID 652062). The following applies: HeLa-AD8 Env / CEM-CCR5 cell fusion, luciferase; at 35 µM (top of the series) unless noted.
Consider `COc1ccccc1C(=O)Nc1ccc2c(c1)OC[C@H](C)N(C(C)=O)C[C@H](C)[C@H](OC)CN(C)C2=O`, for which the activity change, negative = inhibition was -17.7%.

As for `CO[C@@H]1CN(C)C(=O)c2ccc(NC(C)=O)cc2OC[C@@H](C)N(Cc2cncnc2)C[C@@H]1C`, the activity change, negative = inhibition stood at 15.1%. Take `CO[C@H]1CN(C)C(=O)c2cc(NC(C)=O)ccc2OC[C@@H](C)N(Cc2nccs2)C[C@H]1C`: the activity change, negative = inhibition was found to be 20%. To `CCCC(=O)Nc1ccc2c(c1)C(=O)N(C)C[C@@H](OC)[C@@H](C)CN(Cc1nccs1)[C@@H](C)CO2` belongs 33.3%. The figure for `CO[C@@H]1CN(C)C(=O)c2cc(NS(=O)(=O)c3ccc(C)cc3)ccc2OC[C@H](C)N(C(=O)NC(C)C)C[C@@H]1C` is -8.46%. For the compound `COc1ccccc1S(=O)(=O)Nc1ccc2c(c1)C(=O)N(C)C[C@@H](OC)[C@@H](C)CN[C@@H](C)CO2`, the activity change, negative = inhibition was -2.95%. The figure for `CCOC(=O)CN1CCCc2nc(C)c(C)cc21` is -11.4%; for `Cc1ccc(Cn2nnnc2CN2CCC(c3nc4ccc(Cl)cc4[nH]3)CC2)cc1` it is 44.3%; for `CC(=O)c1ccc([C@H]2C[C@@]34CN(C(=O)OC(C)(C)C)S(=O)(=O)[C@H]3C[C@H]2O4)cc1` it is -3.29%. Turning to `COc1ccc(C)cc1NC(=O)CCNS(=O)(=O)c1ccc2c(c1)CC(C)N2C(C)=O` (stereo unspecified), the activity change, negative = inhibition is -17.8%. Take `CNC[C@@H]1Oc2ccc(NS(C)(=O)=O)cc2CC(=O)N([C@H](C)CO)C[C@H]1C`: the activity change, negative = inhibition is 18.9%. The figure for `O=C(Nc1ccc(Cl)cn1)C1CCCN1S(=O)(=O)c1cccc2ccccc12` (stereo unspecified) is -67.5%; for `CCCN1[C@H](C(=O)N[C@@H](C)c2ccccc2)[C@@H](CO)[C@@H]2Cn3c(ccc(-c4cccc(F)c4)c3=O)[C@@H]21` it is 99.2%; for `Cc1nc2ccccc2c2oc(C(=O)NCc3ccc4c(c3)OCO4)cc12` it is -50%. The figure for `CCc1ccc(-c2nc(CN3CCC(C(=O)NCCc4ccc(OC)c(OC)c4)CC3)c(C)o2)cc1` is -25.1%. As for `COc1ccc(S(=O)(=O)N[C@H]2C=C[C@H](CC(=O)N3CCN(c4ccccc4)CC3)O[C@@H]2CO)cc1`, the activity change, negative = inhibition was -26.4%. Consider `O=C(Cc1ccccc1)N[C@@H]1C=C[C@H](CC(=O)N2CCCCC2)O[C@@H]1CO`, for which the activity change, negative = inhibition is -10.8%. Take `Cc1ccc(S(=O)(=O)N[C@@H]2CC[C@H](CCNC(=O)c3ccccc3F)O[C@H]2CO)cc1`: the activity change, negative = inhibition is 23.6%.

Consider `CC(C)CN(C(=O)c1ccc(S(=O)(=O)N2CCCCC2)cc1)C1CCS(=O)(=O)C1` (stereo unspecified), for which the activity change, negative = inhibition is -25.2%. Consider `COCc1[nH]nc2c1C(c1ccc(F)cc1)N(Cc1ccccc1)C2=O` (stereo unspecified), for which the activity change, negative = inhibition turned out to be 11.7%.

On to `O=C(Nc1ccc(F)cc1)Nc1ccc2c(c1)[C@H]1C[C@@H](CC(=O)N3CCCCC3)O[C@H](CO)[C@H]1O2`, for which the activity change, negative = inhibition was found to be 57.6%. To `CS(=O)(=O)N(Cc1ccc(Cl)cc1)c1ccc(C(=O)NCCC2=CCCCC2)cc1` belongs -7.87%.

For the compound `CC(=O)OC1c2ccccc2C(=O)N1c1ccccc1C` (stereo unspecified), the activity change, negative = inhibition was -15.7%. To `Cc1ccc(C2CC(=O)c3cnc(N4CCc5ccccc5C4)nc3C2)cc1` (stereo unspecified) belongs 0.787%; to `CN1C(=O)c2cc(NC(=O)NC3CCCC3)ccc2OC[C@@H]2O[C@H](CC(=O)NC3CCC3)CC[C@@H]21`, -5.79%. The figure for `CCNC(=O)C[C@H]1CC[C@@H]2[C@@H](COc3ccc(NC(=O)Cc4cccs4)cc3C(=O)N2C)O1` is 66.7%; for `Cc1nn(C)cc1NC(=O)C[C@H]1CC[C@@H]2[C@@H](COc3ccc(NC(=O)C4CCC4)cc3C(=O)N2C)O1` it is -24.8%.

Consider `CCNC(=O)Nc1ccc2c(c1)C(=O)N(C)[C@@H]1CC[C@@H](CC(=O)NCC3CCCCC3)O[C@@H]1CO2`, for which the activity change, negative = inhibition was -14.5%. To `COCC(=O)Nc1ccc2c(c1)C(=O)N(C)[C@H]1CC[C@H](CC(=O)NC3CCCC3)O[C@H]1CO2` belongs 17%; to `COc1ccc(NC(=O)C(=O)NCC2CCCN2S(=O)(=O)c2cccs2)cc1` (stereo unspecified), 23.4%; to `COc1ccc(OC)c(NC(=O)COc2ccc3c(c2)CCC3)c1`, 43.3%.

Turning to `COc1ccccc1CCNCc1ccc(OC)c(OCc2ccccc2)c1`, the activity change, negative = inhibition is 45.9% [at 16 µM].

Take `O=C(NCCCc1nc2ccccc2[nH]1)c1ccco1`: the activity change, negative = inhibition was -25.6%.

On to `C[C@H](O)[C@@H]1C(=O)N2CCc3c([nH]c4cccc(-c5ccccc5)c34)[C@@H]2C[C@@H]1N(C)C(=O)OCc1ccccc1`, for which the activity change, negative = inhibition was -17.1%.

Turning to `C=C(C)CN(CC)c1nc(N)c2c(N)nc3c(c2c1C#N)CC(=O)N3C12CC3CC(CC(C3)C1)C2`, the activity change, negative = inhibition was found to be 27.3%. In the case of `COC(=O)[C@@]1(Cc2ccc(F)cc2)[C@H]2c3cc(C(=O)N(C)C)n(CCO)c3C[C@H]2CN1C(=O)c1ccccc1`, the activity change, negative = inhibition came to 39.7%.
